According to the supplement of paper PMC6089552:
In all, about 3,200 compounds went through this assay and about 300 (9.4%) showed activity. The sample holds actives, similar compounds and a random draw of the others, so the mix is not that of the screen.

System: A673/TR/shEF
Test: cell viability (LOESS-normalised, relative to median of negative controls) (log2 ratio); higher = more viable cells (less compound effect), active = hit call of the paper (over 3 MAD below the median)
Settings: treatment time: 72 h
In short: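 A673/TR/shEF Ewing sarcoma cells (1,500 per well, 384-well plates) were grown with or without doxycycline to induce EWS-FLI1 shRNA knockdown, starting 24 h before compounds. Library compounds at two or more concentrations, with DMSO controls, were added for three days. Cell viability was read by CellTiter-Glo luminescence on an Envision reader, then LOESS-corrected per plate, divided by the median of negative controls and log2-transformed. Hits were wells at least three median absolute deviations from the median of all screened wells.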

[1] = 0.25 µM, library screen: screen1, EWS-FLI1 expression: high (no doxycycline)
[2] = 0.25 µM, library screen: screen1, EWS-FLI1 expression: low (doxycycline-induced shRNA knockdown)
[3] = 2.5 µM, library screen: screen1, EWS-FLI1 expression: high (no doxycycline)
[4] = 2.5 µM, library screen: screen1, EWS-FLI1 expression: low (doxycycline-induced shRNA knockdown)
[5] = 0.25 µM, library screen: screen2, EWS-FLI1 expression: high (no doxycycline)
[6] = 0.25 µM, library screen: screen2, EWS-FLI1 expression: low (doxycycline-induced shRNA knockdown)
[7] = 2.5 µM, library screen: screen2, EWS-FLI1 expression: high (no doxycycline)
[8] = 2.5 µM, library screen: screen2, EWS-FLI1 expression: low (doxycycline-induced shRNA knockdown)
[9] = 0.103 µM, library screen: screen3, EWS-FLI1 expression: high (no doxycycline)
[10] = 0.103 µM, library screen: screen3, EWS-FLI1 expression: low (doxycycline-induced shRNA knockdown)
[11] = 0.308 µM, library screen: screen3, EWS-FLI1 expression: high (no doxycycline)
[12] = 0.308 µM, library screen: screen3, EWS-FLI1 expression: low (doxycycline-induced shRNA knockdown)
[13] = 0.926 µM, library screen: screen3, EWS-FLI1 expression: high (no doxycycline)
[14] = 0.926 µM, library screen: screen3, EWS-FLI1 expression: low (doxycycline-induced shRNA knockdown)
[15] = 2.8 µM, library screen: screen3, EWS-FLI1 expression: high (no doxycycline)
[16] = 2.8 µM, library screen: screen3, EWS-FLI1 expression: low (doxycycline-induced shRNA knockdown)
[17] = 8.3 µM, library screen: screen3, EWS-FLI1 expression: high (no doxycycline)
[18] = 8.3 µM, library screen: screen3, EWS-FLI1 expression: low (doxycycline-induced shRNA knockdown)
[19] = 25 µM, library screen: screen3, EWS-FLI1 expression: high (no doxycycline)
[20] = 25 µM, library screen: screen3, EWS-FLI1 expression: low (doxycycline-induced shRNA knockdown)

Measured: cell viability (log2)

COc1cc(C2NC(=O)NC(C)=C2C(=O)Nc2cccc(Cl)c2)cc(OC)c1OC (stereo not drawn)
inactive: [1] 0.0796 | [2] 0.0843 | [3] 0.0754 | [4] -0.0585

O[Si](CCCN1CCCCC1)(c1ccc(F)cc1)C1CCCCC1 (stereo not drawn)
inactive: [5] 0.132 | [6] 0.0854 | [7] 0.109 | [8] 0.178

Cc1c(NC(=O)Nc2ccc3ccccc3c2)c(=O)n(-c2ccccc2)n1C
inactive: [1] 0.0897 | [2] 0.113 | [3] 0.056 | [4] 0.16

CC1(C)C(=O)N(CCN2CCC(C(=O)c3ccc(F)cc3)CC2)c2ccccc21
inactive: [9] -0.034 | [10] 0.0315 | [5] 0.081 | [6] 0.0775 | [11] 0.05 | [12] 0.0455 | [13] 0.00913 | [14] 0.0245 | [7] 0.0771 | [8] 0.0581 | [15] -0.0171 | [16] 0.0924 | [17] -0.00458 | [18] 0.0164 | [19] 0.0894 | [20] 0.0236

Cc1nc2ccccn2c(=O)c1CCN1CCC(C(=O)c2ccc(F)cc2)CC1
inactive: [1] 0.119 | [2] 0.184 | [5] 0.229 | [6] 0.127 | [3] 0.124 | [4] 0.101 | [7] 0.243 | [8] 0.107

O=C(c1ccc(F)cc1)C1CCN(CCn2c(=O)[nH]c3ccccc3c2=O)CC1
active: [5] -0.282 | [6] -0.245 | [7] -2.12 | [8] -2.83

COc1ccc2c(c1)CC[C@@H]1[C@@H]2CC[C@]2(C)[C@@H](NCCCCCCN3C(=O)CCC3=O)CC[C@@H]12
inactive: [5] 0.149 | [6] 0.104 | [7] 0.246 | [8] 0.108

COc1cccc2c(C)cc(=O)[nH]c12
inactive: [1] 0.0638 | [2] 0.0801 | [3] 0.144 | [4] 0.0702

C[C@@H]1CCC2[C@@H](C)[C@@H](O)O[C@@H]3OC4(C)CC[C@@H]1[C@@]23OO4 (stereo partly drawn)
inactive: [1] 0.104 | [2] 0.00583 | [3] 0.029 | [4] -0.122

CN(C)c1ccc(C=C2SC(=S)N(c3ccc(F)cc3)C2=O)cc1
inactive: [1] 0.0645 | [2] 0.154 | [3] 0.09 | [4] 0.192

C=CC(C)(C)c1c2c(c(O)c3c(=O)c4ccc(O)c(O)c4oc13)C=CC(C)(C)O2
inactive: [1] -0.0194 | [2] 0.182 | [3] -0.0746 | [4] 0.15

CC1C(=O)CC2CC1C2(C)C (stereo not drawn)
active: [1] -0.106
inactive: [2] 0.0655 | [3] 0.091 | [4] 0.103

NC(=O)c1ccccc1NC(=O)c1cc2ccccc2o1
inactive: [1] 0.112 | [2] 0.167 | [3] 0.0735 | [4] 0.103

O=C(O)CCCCCCCCCCCCC1C=CCC1 (stereo not drawn)
inactive: [1] 0.109 | [2] -0.0641 | [3] 0.133 | [4] 0.00345

CCC(C)[C@H]1O[C@]2(CC[C@@H]1C)CC1C[C@@H](C/C=C(\C)[C@@H](O[C@H]3C[C@H](OC)[C@@H](OC4C[C@H](OC)[C@@H](O)[C@H](C)O4)[C@H](C)O3)[C@@H](C)/C=C/C=C3\CO[C@@H]4[C@H](O)C(C)=C[C@@H](C(=O)O1)[C@]34O)O2.CO[C@H]1CC(O[C@H]2[C@H](C)O[C@@H](O[C@@H]3/C(C)=C/C[C@@H]4CC(C[C@]5(CC[C@H](C)[C@@H](C(C)C)O5)O4)OC(=O)[C@@H]4C=C(C)[C@@H](O)[C@H]5OC/C(=C\C=C\[C@@H]3C)[C@]54O)C[C@@H]2OC)O[C@@H](C)[C@@H]1O (stereo partly drawn)
inactive: [9] 0.062 | [10] 0.111 | [5] 0.0727 | [6] 0.0714 | [11] -0.0408 | [12] 0.0112 | [13] -0.0851 | [14] -0.0397 | [8] -0.0072
active: [7] -0.104 | [15] -0.279 | [16] -0.285 | [17] -0.239 | [18] -0.115 | [19] -3.03 | [20] -1.99

CO[C@H]1C[C@H](O[C@@H]2/C(C)=C/C[C@@H]3C[C@@H](C[C@]4(CC[C@H](C)[C@@H](C5CCCCC5)O4)O3)OC(=O)[C@@H]3C=C(C)/C(=N/O)[C@H]4OC/C(=C\C=C\[C@@H]2C)[C@]43O)O[C@@H](C)[C@@H]1O
inactive: [1] 0.0971 | [2] 0.0732 | [3] 0.0965 | [4] 0.0106

Cc1cc(=O)c2c(O)c3c(cc2o1)OC(C)(C)CC3
inactive: [1] -0.0169 | [2] 0.014 | [3] 0.0268 | [4] 0.147

CCC[C@H]1CC2=C(C[C@@H](CC)CC3=C1C(=O)OC3=O)C(=O)OC2=O
inactive: [1] 0.0818 | [2] 0.0576 | [3] 0.117 | [4] 0.0649

Cc1sc2c(=O)n3c(nc2c1C(=O)NCCc1ccccc1)CCCCC3
inactive: [1] 0.129 | [2] 0.0568 | [3] 0.167 | [4] 0.136

CC(C)CCC[C@@H](C)C1CC[C@H]2[C@@H]3CCC4=CC(=O)C=C[C@]4(C)[C@H]3CC[C@]12C (stereo partly drawn)
inactive: [1] 0.107 | [2] 0.0599 | [3] 0.105 | [4] 0.0638

c1ccc([C@@H]2CCC[C@@H]2NC2=NCCCCCCCCCCC2)cc1
inactive: [5] 0.117 | [6] 0.0677 | [7] 0.18 | [8] 0.156

CC1(C)C[C@@]23C(=O)CC[C@@H](O)C2(C)CC[C@H]13 (stereo partly drawn)
inactive: [1] 0.0615 | [2] -0.0504 | [3] 0.0572 | [4] 0.0807

COc1c(O)cc(C2Oc3c(c(O)cc(O)c3[C@H]3c4c(O)cc(O)cc4O[C@H](c4ccc(O)cc4)[C@@H]3O)C[C@H]2O)cc1O (stereo partly drawn)
inactive: [9] -0.000188 | [10] 0.0292 | [11] -0.0295 | [12] -0.00938 | [13] 0.0249 | [14] 0.0493 | [15] -0.0107 | [16] 0.0655 | [17] 0.0329 | [18] 0.11 | [19] 0.0402 | [20] 0.209
